Sm TGR block: S. mansoni TGR enzyme inhibition; Q962Y6; Potency, µM (highest dose often 114 µM), for inactives: at the top dose activity change, negative = inhibition, most hits filed as inhibitors; 360,000 tested, 3% active; purified TGR, DTNB reduction, TNB absorbance 405 nm; note: nearly all actives have a fitted effect of over 60% in size
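TGR 20 nM + NADPH 100 uM (dispensed conc.), cpd preinc 15 min RT; start with NADPH (500 uM addition) then DTNB (15 mM addition). Kinetic TNB absorbance, 405 nm filter. Four-parameter Hill fit across titration.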
FMDV antiviral: blocks foot and mouth disease virus; FMDV antiviral cell-based qHTS; 410,000 tested, 1.2% active; Potency, µM (series often up to 57.9 µM), inactives show at the highest dose activity change, negative = inhibition, hits mostly inhibitors; AID 1159524; calls by dose curve; tested in HEK293T cells; note: read-out not given here; nearly all actives have a fitted effect of over 45% in size
AmpC no deterg: inhibitors of E. coli AmpC beta-lactamase without detergent. P00811. AmpC nitrocefin hydrolysis, absorbance 480 nm, 0.0001% Triton. Potency, µM (series often up to 57.1 µM), inactives show at the top dose activity change, negative = inhibition, actives largely listed as inhibitors. 330,000 tested, 0.52% active;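 note: plate controls were no compound for no effect and no enzyme for full effect; nearly all actives have a fitted effect of over 20% in size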
Target sequence (P00811 whole entry, looked up): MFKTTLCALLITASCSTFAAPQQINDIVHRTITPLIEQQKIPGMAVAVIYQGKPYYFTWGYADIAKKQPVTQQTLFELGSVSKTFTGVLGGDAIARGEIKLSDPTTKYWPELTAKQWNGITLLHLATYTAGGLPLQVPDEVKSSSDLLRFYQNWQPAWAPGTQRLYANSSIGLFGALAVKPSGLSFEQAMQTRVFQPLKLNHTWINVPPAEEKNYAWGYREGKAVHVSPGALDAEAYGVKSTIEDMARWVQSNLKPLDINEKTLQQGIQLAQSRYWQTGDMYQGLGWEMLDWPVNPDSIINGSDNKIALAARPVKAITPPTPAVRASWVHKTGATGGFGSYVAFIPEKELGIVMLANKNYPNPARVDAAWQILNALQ
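AmpC (5.3 nM in the dispensed reagent) in 20 mM phosphate pH 7.0 with 0.01% (detergent screen) or 0.0001% Triton X-100 was preincubated with compounds for 15 min at room temperature. Nitrocefin was then added from an 800 uM solution, and hydrolysis was followed at 480 nm.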
AmpC detergent: blocks E. coli AmpC beta-lactamase in detergent assay; Potency, µM (highest dose often 114 µM), inactives show at the top dose activity change, negative = inhibition, hits mostly inhibitors; P00811; AmpC hydrolysis of nitrocefin, absorbance 480 nm, 0.01% Triton; 370,000 tested, 0.041% active;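 note: 0% = no-compound wells and -100% = no-enzyme wells; nearly all actives have a fitted effect of over 25% in size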
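20 mM phosphate pH 7.0 + 0.01% (detergent screen) or 0.0001% Triton X-100; 5.3 nM AmpC reagent; cpd preinc 15 min RT; nitrocefin (800 uM stock) to start; A480 q20 s × 4 min; Activity was normalised to no-enzyme and no-compound control wells.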
AMA1 RON2 block: inhibitors of Plasmodium falciparum AMA1-RON2 interaction. Potency, µM (titrated, usually from 58.2 µM), for inactives: top-dose activity change, negative = inhibition, most hits filed as inhibitors. 360,000 tested, 0.2% active. AID 720542. AlphaScreen AMA1-biotinylated RON2 peptide binding;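 note: 0% = vehicle wells and -100% = peptide control; nearly all actives have a fitted effect of over 45% in size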
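AMA1 (3D7) with his tag at 25 nM final met compounds first, then biotinylated RON2 peptide at 25 nM; detection used donor plus acceptor beads, 10 µg/mL apiece, read by AlphaScreen after 30 min at room temperature.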
Numbers without * were called inactive; ? = inconclusive; . = no result shown; ! = a repeat was not active. The list is not random: actives were taken first. Their share in the collection is about 4.1%. Unless noted, calls come from the whole dose curve; as a rule, active = well fitted curve in the direction sought with a large enough effect; inconclusive = small, poorly fitted or top-dose-only effect, or another doubt; inactive = no such curve, though single readings can be large; an effect the other way counts as inactive or inconclusive. Unless noted, % is set by controls: 0 for no effect and ±100 for the full control effect; potency is the fitted concentration of half-maximal effect.

SMILES | Sm TGR block | FMDV antiviral | AmpC no deterg | AmpC detergent | AMA1 RON2 block
Cc1cc(C)c(NC(=O)Cn2c(=O)n(-c3ccc(F)cc3)c(=O)c3c(C)c(C(=O)N(C)C)sc32)c(C)c1 | 0.0% | -0.9% | . | -5.6% | .
COc1cc(=O)n2c(c1C(=O)N1CCc3ccccc3C1)CCN(Cc1ccc(CO)o1)CC2 | . | 3.3% | . | . | .
Cn1c(=O)c2c(nc(NCc3ccco3)n2C)n(C)c1=O | 39.2% | . | -10.1% | ? | -11.7%
Oc1ccc(CN2CCCc3ccccc32)c2cccnc12 | 0.1µM* | -2.9% | -24.9% | ? | -53.9%
Cc1ccc(CCC(=O)Nc2ccc(S(N)(=O)=O)cc2)o1 | 14.1µM* | -5.4% | -29.2% | -2.5% | -2.3%
COc1ccc(/C=C2\C(=O)ON=C2c2ccccc2)cc1 | ? | 35.5µM* | -27.0% | -16.8% | -18.1%
COc1ccc(C2CC(=O)N(CC(=O)NCC3CCCO3)c3ccccc3S2)cc1 (centres undefined) | -10.0% | -20.4% | 82.5% | -7.5% | 9.3%
COc1cccc(OC)c1-c1nn2c(-c3cc(-c4ccccc4)n[nH]3)nnc2s1 | 12.6µM* | -23.4% | 29.9% | ? | -23.4%
Cc1ccc(-c2noc(C3CCCN(C(=O)c4ccccc4)C3)n2)o1 (centres undefined) | 56.2µM* | 27.7% | 5.0% | -14.8% | 0.4%
COc1ccc(C(=O)NCc2ccc3[nH]c(C)cc3c2)cc1OC | 14.1µM* | 1.5% | 80.6% | -0.5% | -1.6%
O=C(Nc1ccc2nc(N3CCOCC3)sc2c1)c1ccccc1 | -1.1% | 24.0% | -4.9% | -3.3% | -2.7%
Cc1ccc([C@@H]2C3COCC=C3C(C#N)=C(N)C2(C#N)C#N)o1 (some centres undefined) | 35.5µM* | -8.0% | -22.2% | -15.5% | -5.6%
CC(C)NC(=O)C(c1ccccc1)N1Cc2ccccc2C1=O (centres undefined) | -0.6% | 8.2% | . | -4.8% | .
COc1ccc(C)cc1NCc1ccc(OC)c(C)c1OC | 1.6% | -23.3% | -19.7% | -7.5% | 28.2µM*
Cc1nn2c(=O)cc(COC(=O)c3ccc(NC(=O)c4ccc(C(C)(C)C)cc4)cc3)nc2s1 | -3.2% | 12.2% | . | -1.3% | .
COc1cccc(CC2(CO)CCCN(Cc3ccc(C)s3)C2)c1 (centres undefined) | 10.9% | -19.2% | 18.7% | 4.9% | -24.4%
CCN(c1ccccc1C)S(=O)(=O)c1nnc(NC(=O)c2ccco2)s1 | 20µM*! | -4.8% | -33.4% | 1.6% | -4.6%
CC(=O)Nc1ccc(NC(=S)Nc2ccccc2)cc1 | -32.5% | 11.7% | -3.4% | ? | -8.4%
COc1cc(C2NC(=S)NC3=C2CCc2ccccc23)cc(OC)c1OC (centres undefined) | 3.7% | ? | -7.4% | -19.8% | 49.1%
COC(=O)c1c(C)oc(C)c1S(=O)(=O)Nc1ccccc1 | -4.9% | 61.3% | -17.2% | 0.6% | 3.0%
O=C(O)c1ccc(/C=C(\c2nc3ccccc3[nH]2)c2nc3ccccc3s2)cc1 | ? | -11.4% | -8.3% | -5.2% | 10.2%
Cc1ccc(S(=O)(=O)c2nc(-c3ccc(F)cc3)oc2N2CCN(c3ccccc3)CC2)cc1 | -1.0% | 12.0% | . | 0.2% | .
CC(C)(O)C#Cc1ccc(C(=O)NCCN2Cc3ccccc3OC(c3ccccc3F)C2)o1 (centres undefined) | . | -9.9% | . | . | .
CC1(c2nnc(-c3ccncc3)o2)CC(c2ccc([N+](=O)[O-])cc2)=NO1 (centres undefined) | 35.5µM* | ? | 53.2% | 1.2% | -9.8%
CCOC(=O)CNC(c1ccccc1)c1cc(Br)ccc1NC(=O)CCN1CCOCC1 (centres undefined) | 6.31µM* | -0.9% | 225.5% | 2.4% | 1.8%
SMILES | Sm TGR block | FMDV antiviral | AmpC no deterg | AmpC detergent | AMA1 RON2 block
CCCCN(C)CCn1c(=S)[nH]c2cc(OCC)c(OCC)cc2c1=O | -11.5% | -8.8% | ? | ? | 0.0%
COc1cccc(C(=O)c2ncc(C(F)(F)F)cc2Cl)c1 | 50.1µM* | 35.1% | -17.0% | 7.2% | 1.8%
COc1ccc(NC(=O)Cc2c[nH]c3ccccc23)cc1S(=O)(=O)N1CCCCC1 | -2.5% | 24.8% | 14.1µM* | -4.4% | -12.4%
Cc1ccc(S(=O)(=O)Nc2ccc(O)c(Sc3ncn[nH]3)c2)cc1 | . | -7.1% | -30.7% | 9.7% | 30.5%
O=C(NCCN1CCOCC1)c1cnn(-c2nccc(-c3ccccc3F)n2)c1C1CC1 | . | 40.4% | . | . | .
CCOc1ccc(C(C)=O)cc1COC(=O)c1cccnc1SC | -3.3% | -11.5% | -1.4% | 0.5% | 0.7%
CCCC1OC2CC3C4CCC5=CC(=O)C=CC5(C)C4C(O)CC3(C)C2(C(=O)O)O1 (centres undefined) | 89.1µM* | 11.8% | -5.2% | 2.3% | -2.0%
Cc1nc2ccc(Br)cn2c1NC(C)(C)C | -7.1% | -3.7% | -13.3% | -7.4% | 8.3%
COC(=O)c1ccc(NC(=O)CCc2nnc3ccc(N4CCC5(CC4)OCCO5)nn23)cc1 | -8.0% | 28.2µM* | 83.1% | -6.6% | -3.0%
COc1ccc(-c2[nH]nc3nc(-c4cc(Br)ccc4OC)cc(C(=O)O)c23)cc1 | 3.9% | -15.8% | . | 13.3% | .
O=C(c1ccco1)N1CCN(CC(O)COc2ccc(Br)cc2)CC1 (centres undefined) | 44.7µM* | -27.0% | 90.9% | -9.8% | -2.0%
COc1ccc(O)c(CN2CCC3(CC2)c2ccccc2[C@@H](NC(=O)c2cccc(F)c2)[C@@H]3OC)c1 | . | 2.0% | . | . | .
COCc1cc(=O)n2[nH]c(-c3ccco3)cc2n1 | -10.9% | 43.3% | -5.5% | -7.1% | 29.3%
Cc1cccn2c(=O)c(/C=C(\C#N)C(=O)NC3CCS(=O)(=O)C3)c(Oc3ccc(F)cc3)nc12 (centres undefined) | -29.1% | 28.2µM* | 51.6% | ? | -15.7%
c1ccc(-c2ncc3ccccn23)cc1 | 39.8µM* | 10.8% | -28.8% | 1.7% | 3.7%
CN(C)c1ccc(C(c2ccc(N(C)C)cc2)c2ccc([N+](=O)[O-])cc2)cc1 | -12.2% | -13.8% | -25.4% | -11.9% | 8.91µM*
Oc1[nH]c2ccc(Br)cc2c1N=NC(=S)N1CCOCC1 | 19.8% | 3.16µM* | -30.9% | 9.2% | -25.1%
O=C(O)C(O)Cc1c[nH]c2ccccc12 (centres undefined) | 6.5% | -18.2% | -7.0% | -18.0% | 5.2%
COC(=O)C1=C(O)/C(=C\c2cc(C)n(-c3ccccc3F)c2C)N=C1C | 25.1µM* | 16.9% | -17.1% | -9.4% | -5.0%
O=C1C2CC=C(Cl)CC2C(=O)N1CCCCCCN1C(=O)C2CC=C(Cl)CC2C1=O (centres undefined) | 22.4µM* | . | 12.8% | ? | 0.9%
CCOc1ccc(NC(=O)N2CC=C(c3c[nH]c4ccccc34)CC2)cc1 | -2.7% | -19.0% | . | 24.4% | .
CCCOc1ccc(C2C3=C(CCCC3=O)N(CC(=O)O)C3=C2C(=O)CCC3)cc1OCC | -5.5% | -2.5% | -20.9% | -19.7% | -3.3%
Cc1ccccc1CS(=O)(=O)c1ccc(C(=O)N2CCOCC2)cc1[N+](=O)[O-] | ? | ? | 19.4% | ? | 0.1%

Bioassay records: PubChem, National Center for Advancing Translational Sciences (NCATS)
